# Test results reported in PubChem BioAssay AID504582 (Broad Institute, 2011).
# The campaign covered roughly 340,000 compounds. About 2,300 (0.68%) were called active. No stated cut-off is given here; in the data, active means growth rescue above about 28% (passing the limit was not always enough); inconclusive means no clear call, values can overlap the other calls. Many of the other results were omitted from the sample, so actives are more common in it than they were.
# Assay: rescue of yeast from PfHsp40 toxicity, primary screen, S. cerevisiae, ATP luminescence (AID 504582);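 further: yeast W303a lacking pdr1 and pdr3 grown in galactose medium; growth measured after three days at 30 °C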
# Details: S. cerevisiae expressing PfHsp40, growth rescue, at 12.5 µM, stronger effect = higher value
row,Structure (SMILES),growth rescue
1,O=C(Cc1ccc(Br)cc1)NCCc1ccccc1,1.3% (inactive)
2,Cn1c(CCC(=O)OCC(=O)NCc2ccccc2Cl)nc(=O)c2ccccc21,1.08% (inactive)
3,Oc1ccc2ccccc2c1N=Nc1nccs1,118% (active)
4,COc1ccccc1CNC(=O)C1CCN(C(=O)[C@@H]2Cc3ccccc3CN2)CC1,-0.254% (inactive)
5,O=S(=O)(NCCc1ccccc1)c1ccccc1,-1.03% (inactive)
6,CSCCC(NC(=O)COc1ccccc1)C(=O)N1CCN(c2cccc(C(F)(F)F)c2)CC1 (configuration not stated),197% (active)
7,CC12CCC(C(=O)N(NC(=O)c3ccccc3O)C1=O)C2(C)C (configuration not stated),64.6% (active)
8,COc1ccc(C(=O)Nc2sc(C)c(C)c2CN2CCOCC2)cc1,0.992% (inactive)
9,CCN(/N=C/c1ccc(N(C)C)cc1)c1nc2ccccc2[nH]1,0.687% (inactive)
10,CC(C)CN(CC(C)C)C(=O)CN1c2cccc3cccc(c23)S1(=O)=O,29.2% (active)
11,CCOC(=O)Nc1ccc2c(c1)N(C(=O)CCCl)c1ccccc1[S@]2=O,1.15% (inactive)
12,O=C(NCCc1ccccc1)Oc1ccc(Cl)cc1,-0.082% (inactive)
13,CCCCNc1nc2c(c(=O)n(C)c(=O)n2C)n1Cc1cccc(OC)c1,0.511% (inactive)
14,Cc1ccc(S(=O)(=O)N2CCOCC2)cc1C(=O)Nc1ccccc1N1CCCC1,0.57% (inactive)
15,CCC1CCCCN1CCNC(=O)c1[nH]c(C)c(C(C)=O)c1C (configuration not stated),-0.34% (inactive)
16,Cn1nccc1C(=O)N1CCCC(C(=O)c2ccc(Oc3ccccc3)cc2)C1 (configuration not stated),1.09% (inactive)
17,O=S(=O)(Cc1ccccc1)c1nc2ccccc2n1Cc1ccccn1,-1.91% (inactive)
18,COc1ccc(C(=O)NC(=S)NNC(=O)CCc2ccccc2)cc1,277% (active)
19,Cn1ccc(=Nc2ccc(NC(=O)c3ccc(N=c4ccn(C)c5ccc([N+](=O)[O-])cc45)cc3)cc2)cc1,236% (active)
20,NC(=O)Cn1nc([N+](=O)[O-])nc1Oc1ccc(Br)cc1,1.81% (inactive)
21,CCc1ccc(NC(=O)c2ccc(Cn3cc([N+](=O)[O-])cn3)cc2)cc1,-0.255% (inactive)
22,CN1CCN(c2nc(Nc3ccc(O)cc3)nc3ccccc23)CC1,-0.529% (inactive)

row,Structure (SMILES),growth rescue
1,Cn1c(CC2Sc3ccccc3NC2=O)nnc1SCC(=O)c1ccc(Cl)cc1 (configuration not stated),-0.256% (inactive)
2,CC/C(=N\NC(=O)c1ccccc1Cl)c1ccc(Br)s1,-0.619% (inactive)
3,COc1cccc(NC(=S)N(Cc2ccc(C)cc2)Cc2ccccn2)c1,1.55% (inactive)
4,CCn1c(/C=C/Nc2ccccc2)[n+](CC)c2ccc(C(=O)OCC(F)(F)F)cc21,-1.14% (inactive)
5,Cc1ccoc1C(=O)Nc1cccc(Oc2ccccc2)c1,372% (active)
6,Oc1ccc(-c2nnc(Nc3ccccc3)c3ccccc23)cc1,-0.3% (inactive)
7,O=C(COc1ccccc1F)Nc1nc(-c2ccccn2)cs1,398% (active)
8,Cc1c(C(=O)N2CCCC2)c(S(=O)(=O)NCC(C)c2ccccc2)c(C)n1C (configuration not stated),-0.332% (inactive)
9,Cc1onc(-c2c(Cl)cccc2Cl)c1C(=O)NNC(=O)c1c(-c2c(Cl)cccc2Cl)noc1C,-0.106% (inactive)
10,COc1ccc(C(CNC(=O)c2ccc(S(=O)(=O)Nc3ccccc3F)cc2)N(C)C)cc1 (configuration not stated),33.3% (active)
11,Cn1ncc(Br)c1C(=O)NC1CCCC1,-0.467% (inactive)
12,CCN(CC)S(=O)(=O)c1ccc(CNC(=O)CN2C(=O)NC3(CCc4ccccc43)C2=O)cc1 (configuration not stated),0.805% (inactive)
13,N#Cc1ccc(C(=O)OCC(=O)NC(=O)NC2CCCCC2)cc1,0.27% (inactive)
14,O=C(NCCCn1ccnc1)c1cc(-c2ccccc2)on1,-0.876% (inactive)
15,O=C(CSc1n[nH]c(-c2cccnc2)n1)Nc1ccc(Cl)cc1,-2.05% (inactive)
16,O=C(OCc1ccc(-c2ccccc2)cc1)c1cccc(O)c1,179% (active)
17,Cc1nc(Cl)c(C#N)c2c1CCCC2,0.263% (inactive)
18,C#CCOCCOCCOCCNc1nc(N2CCN(C(=O)[C@H](CCCN=C(N)N)n3cc(C(N)[C@@H](C)CC)nn3)CC2)nc(N2CCN(C(=O)[C@H](CO)n3cc([C@@H](N)C(C)C)nn3)CC2)n1 (some centres not stated),-0.354% (inactive)
19,O=c1oc2ccccc2cc1-c1csc(Nc2ccc(O)cc2)n1,77.4% (active)
20,CCN1CCN(C(=O)CN(C)S(=O)(=O)c2ccc3ccccc3c2)CC1,-0.824% (inactive)
21,CCc1ccccc1N(CC(=O)N1CCN(c2ccccc2F)CC1)S(C)(=O)=O,0.191% (inactive)
22,COc1ccc(C2COC(=O)C2=N)c(NC(=O)c2ccccc2)c1 (configuration not stated),-1.79% (inactive)

row,Structure (SMILES),growth rescue
1,O=C(Nc1ccccc1C(=O)O)c1cc(S(=O)(=O)N2CCCCC2)cs1,0.561% (inactive)
2,O=C(Cn1c(NCCO)nc2ccccc21)c1ccc(Cl)cc1Cl,0.311% (inactive)
3,CCCc1nc2sc3c(c2c(=O)n1NC(=O)CCCl)CCCC3,-0.355% (inactive)
4,C=CCNc1nc(Nc2ccc(Cl)cc2)nc(OC)n1,0.232% (inactive)
5,O=C(NCCCN1CCCC1=O)c1ccc(S(=O)(=O)Nc2ccccc2)cc1,-0.823% (inactive)
6,CCCNC(=O)CCc1c(C)nc2c(c(C)nn2-c2ccc(C)cc2)c1C,1.12% (inactive)
7,CCn1c(O)c2ccc(C(=O)N=NC(=O)c3cccnc3)cc2c1O,-1.24% (inactive)
8,O=C1CN(C(=O)c2cc(F)cc(F)c2)c2ccccc2N1,-0.198% (inactive)
9,CCCCNC(=S)N/N=C1\CCCCc2ccccc21,63.9% (active)
10,CCc1ccc(NC(=O)N[C@H](C(=O)O)C(C)CC)cc1 (some centres not stated),-0.138% (inactive)
11,COc1ccc(/C=C(\C#N)C(=O)NCCCn2ccnc2)cc1,-0.489% (inactive)
12,COc1ccc(OCC(O)CNC(=O)Nc2ccc(Cl)cc2)cc1 (configuration not stated),-1.02% (inactive)
13,COc1ccc(OC(C)C(=O)Nc2cccnc2)cc1 (configuration not stated),-0.665% (inactive)
14,CC(=NCc1ccc2c(c1)OCO2)C1=C(O)c2ccccc2C1=O,47.2% (active)
15,Oc1ccccc1C1=NN(c2ccccc2)C(c2ccccc2)C1 (configuration not stated),134% (active)
16,Cc1ccccc1Nc1c([N+](=O)[O-])ccc2nonc12,-0.179% (inactive)
17,O=c1oc2ccccc2cc1-c1cn(-c2ccccc2)c(=S)[nH]1,2.32% (inactive)
18,CSc1ccc(/C=N/NC(=O)c2cccc(Cl)c2)cc1,40.3% (active)
19,CCOc1ccccc1N(CC(=O)NC1CCCCC1)C(=O)CCCC(=O)Nc1ccccn1,0.515% (inactive)
20,CC1(C)CN(c2ccc(-c3ccnc4ncnn34)cc2)C1=O,-1.84% (inactive)
21,COc1ccc(NCCc2ccccn2)cc1,-0.895% (inactive)
22,CCC(=O)Nc1nc(C)c(C(=O)Nc2cccc(Cl)c2)s1,68.4% (active)

row,Structure (SMILES),growth rescue
1,CCCCn1c(SCC(=O)N2CCOCC2)nc2c1c(=O)n(C)c(=O)n2C,-0.611% (inactive)
2,O=C(Nc1ccc2sc3ccccc3c(=O)c2c1)c1ccccc1Cl,-0.178% (inactive)
3,Cn1c(=O)n(C)c2cc(C(=O)Nc3ccc(Br)cc3)ccc21,-1.51% (inactive)
4,Cc1cccc(CCNS(=O)(=O)c2ccc(S(=O)(=O)NC3CCCC3)cc2)c1,0.473% (inactive)
5,CC(=NCc1ccc2c(c1)OCO2)c1c(O)[nH]c(=O)[nH]c1=O,-0.437% (inactive)
6,CC(Oc1cccc(NC(=O)c2cccs2)c1)C(=O)c1ccccc1 (configuration not stated),3.27% (inactive)
7,Cc1ccc(C)c(C(=O)N2CCC(n3nccc3NC(=O)C3CC3)CC2)c1,-0.915% (inactive)
8,CN1c2ccc([N+](=O)[O-])cc2C(C)(C)C12C=Cc1cc(C(=O)O)ccc1O2 (configuration not stated),200% (active)
9,CC(=O)c1ccc(NC(=O)c2ccc(-n3cncn3)c([N+](=O)[O-])c2)cc1,0.873% (inactive)
10,CN(CCOc1ccc(Br)cc1)CC(=O)Nc1cccc(S(=O)(=O)NC2=NCCC2)c1,-0.17% (inactive)
11,O=C(Nc1cccc([N+](=O)[O-])c1)Nn1cnnc1,0.084% (inactive)
12,O=c1ccc2cc(S(=O)(=O)NCCCc3ccccc3)ccc2[nH]1,30.5% (active)
13,CN(C)CCOC(=O)C(c1ccccc1)C1(O)CCCC1 (configuration not stated),0.536% (inactive)
14,CCNC(=O)c1cnn(-c2ccccc2)c1-c1ccccc1,-3.15% (inactive)
15,Cn1cccc1/C=N/NC(=O)c1ccc(OC(F)(F)C(F)F)cc1,-1.34% (inactive)
16,CCOc1cccc(NC(=O)Cn2nc(-c3ccc4c(c3)OCCO4)ccc2=O)c1,1.19% (inactive)
17,S=C(Nc1ccc(Br)cc1)NC1CCN(Cc2ccccc2)CC1,1.33% (inactive)
18,CC(C)(C)NC(=O)C(c1ccc(Cl)cc1)N(CCO)C(=O)c1snc(C(N)=O)c1N (configuration not stated),-0.519% (inactive)
19,Nc1cccnc1Sc1ccccc1,-0.346% (inactive)
20,COc1ccc(NS(=O)(=O)c2ccc(NC(=S)NC(=O)/C=C/c3ccc(C)cc3)cc2)nn1,-1.55% (inactive)
21,CC(=O)c1cccc(NC(=S)N2CCN(S(C)(=O)=O)CC2)c1,-0.215% (inactive)
